Experimental findings from PubChem BioAssay (Tox21) are described below.

Results filed as inconclusive are left out. A call without a number means that no potency is given here. Activity calls are given as the source filed them. The call rests on the fitted dose curve; in most records, active means well fitted activation curve with a large enough effect in the repeat runs; inconclusive means weak or mixed curves; inactive means flat fitted curve, though single readings scatter.

This assay in a line: A CellTox Green Cytotoxicity Assay to monitor cytotoxicity in HEK293 cells - 16 hour (AID 1224888). Further: nearly all actives have a fitted effect of over 35% in size. The conditions noted are these: CellTox Green fluorescence; series mostly up to 76.8 µM. The text has this:
National Center for Advancing Translational Sciences [NCATS]
NIH Chemical Genomics Center [NCGC]
U.S. Environmental Protection Agency [EPA]
National Institutes of Environmental Health Sciences [NIEHS]
National Toxicology Program [NTP]
Cell-based models are critical for drug discovery. Determining the natural cytotoxic effects resulting from test compounds is an essential research activity. A CellTox Green Cytotoxicity Assay to monitor cytotoxicity in real time of continues cell culture during 40 hours of the compound treatment was used to screen Tox21 10K library compounds in Hek293 cells. CellTox Green Cytotoxicity Assay is a nonlytic, homogeneous, biofluorescent method to measure cytotoxicity in cell culture after experimental manipulation. The assay system uses a proprietary asymmetric cyanine dye that is excluded from viable cells but preferentially stains the dead cell's DNA. […] Viable cells produce no appreciable increases in fluorescence. Therefore, the fluorescence signal produced by the binding interaction with dead cell DNA is proportional to cytotoxicity.
The mixture of Hek293 cell suspension and reagents were dispensed at 600cells/6 ul/well in 1536-well tissue culture treated black solid bottom plates using a Multidrop dispenser. After the assay plates were incubated at a 37 C/5% CO2 incubator for 5 hours, 23 nL of compounds dissolved in DMSO, positive and negative controls was transferred to the assay plate by a pintool work station. The plates were incubated at 37 C for 40 hours. The fluorescence intensity were measured at 0h, 8h, 16h, 24h, 32h and 40h time points using ViewLux plate reader during compound treatment.
In the case of `CCCCN(CC)C(=O)SCCC`, the Potency result is “inactive”.

Regarding `COC(=O)NC(=S)Nc1ccccc1NC(=S)NC(=O)OC`, the Potency result is “inactive”.

As for `[O-][Cl+2]([O-])O`, the Potency entry is “inactive”.

Consider `Cc1[nH]c(=O)n(C(C)(C)C)c(=O)c1Cl`, for which the Potency result was “inactive”.

As for `CCOP(=S)(OCC)SCCSCC`, the Potency result is “inactive”.

`[N-]=[N+]=[N-]`: the Potency entry is “inactive”.

Take `CC(C#N)CCC#N` (stereo not given): the Potency result was “inactive”.

As for `Nc1ccc(Oc2ccc(N)cc2)cc1`, the Potency entry was “inactive”.

On to `Nc1ccc(Cc2ccc(N)cc2)cc1`, for which the Potency entry is “inactive”.

With `CC(C)(C)C(O)(CCc1ccc(Cl)cc1)Cn1cncn1` (stereo not given), the Potency result is “inactive”.

As for `Cc1cc(Cl)ccc1O`, the Potency result is “inactive”.

With `O=c1ccc(=O)[nH][nH]1`, the Potency result was “inactive”.

For `CC(NC(C)(C)C)C(=O)c1cccc(Cl)c1` (stereo not given), the Potency result is “inactive”.

For the compound `CCNc1nc(NC(C)C)nc(SC)n1`, the Potency entry is “inactive”.

In the case of `CC(Br)C(=O)O` (stereo not given), the Potency entry is “inactive”.

On to `CC(C)NC(=O)N1CC(=O)N(c2cc(Cl)cc(Cl)c2)C1=O`, for which the Potency result is “inactive”.

Take `Clc1ccccc1Cl`: the Potency result was “inactive”.

On to `CN(C)[C@@H]1C(=O)C(C(N)=O)=C(O)[C@@]2(O)C(=O)C3=C(O)c4c(O)cccc4[C@@](C)(O)[C@H]3C[C@@H]12`, for which the Potency result was “inactive”.

As to `O=C(O)c1ccccn1`, the Potency entry is “inactive”.

As to `ClCCBr`, the Potency entry is “inactive”.

As to `CC(C)(Cl)Cl`, the Potency entry was “inactive”.

Regarding `CC(C)(C)OOC(=O)c1ccccc1`, the Potency result is “inactive”.

As to `O=[N+]([O-])c1ccc([As](=O)(O)O)cc1`, the Potency entry was “inactive”.

As to `CCCCN(CCCC)SN(C)C(=O)Oc1cccc2c1OC(C)(C)C2`, the Potency result was “inactive”.

Take `ClCc1cccnc1`: the Potency entry was “inactive”.

For `O=S(=O)(c1ccc(Cl)cc1)c1cc(Cl)c(Cl)cc1Cl`, the Potency entry is “inactive”.

On to `CC(C)C#N`, for which the Potency result is “inactive”.

In the case of `C1CC2OC2CC1C1CO1` (stereo not given), the Potency entry is “inactive”.

On to `COCCl`, for which the Potency result was “inactive”.

As to `NCCc1ccc(O)cc1`, the Potency result was “inactive”.

In the case of `CCc1cccc(C)c1N(C(=O)CCl)C(C)COC` (stereo not given), the Potency result is “inactive”.

On to `CN1C(=O)CN=C(c2ccccc2)c2cc(Cl)ccc21`, for which the Potency entry is “inactive”.

Consider `CC(C)(C)OOC(C)(C)C`, for which the Potency result was “inactive”.

Take `CN(N=O)c1ccccc1`: the Potency result was “inactive”.

Take `COC(=O)c1ccccc1N`: the Potency entry is “inactive”.

Take `CCC[CH2][Sn]([Cl])([Cl])[Cl]`: the Potency result was “inactive”.

`Clc1ccc(Cl)cc1`: the Potency entry was “inactive”.

In the case of `Cc1ccc(N)cc1Cl`, the Potency entry is “inactive”.

For `c1ccc(-c2ccccc2)cc1`, the Potency result is “inactive”.

As for `CCCCCOC(=O)c1ccccc1C(=O)OCCCCC`, the Potency entry was “inactive”.
